# According to the supplement of paper PMC4723716:
# Tested on: Plasmodium falciparum NF54 gametocytes
# Experiment: viability index relative to DMSO control (fraction); higher = less gametocyte killing
# Conditions: 12.5 µM, incubation time: 72 h
# Summary of the method: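 The viability index expresses each well's gametocyte particle count relative to the plate mean of solvent-only wells. Stage I–V P. falciparum NF54 gametocytes (0.50% gametocytemia, 1.25% hematocrit, 40 µl of serum-containing medium) were exposed to compound at 12.5 µM for 72 hr at 37°C under low oxygen in 384-well plates. They were stained for 20 min with 5 µl of 5 µM MitoTracker Red CMXRos, and 5 µl was then transferred into 40 µl of 500 nM dye in serum-free medium for imaging of three fields 30 min later.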
# [1] = gametocyte stage: Stage I viability index
# [2] = gametocyte stage: Stage II viability index
# [3] = gametocyte stage: Stage III viability index
# [4] = gametocyte stage: Stage IV viability index
# [5] = gametocyte stage: Stage V viability index
SMILES,viability index [1],viability index [2],viability index [3],viability index [4],viability index [5]
CC(O)(c1ccc(Cl)cc1)C(CN1CCCCC1)c1ccccc1 (stereo not given),0.115,0.32,0.809,0.818,0.802
Cc1ccc(N2C(=O)C3C(C2=O)C2(c4ccccc4)C(=O)C3(c3ccccc3)C(c3ccccc3)=C2c2ccccc2)cc1 (stereo not given),0.733,0.916,1.14,1.03,1.01
CCOc1cc2c(cc1OCC)C(c1cc(Cl)c(O)c(OCC)c1)NCC2 (stereo not given),0.0402,0.163,0.539,0.829,0.922
CC1CCCCN1CCCNC(=O)c1ccc2c(c1)sc1nc(-c3ccc(F)cc3)cn12 (stereo not given),0.113,0.443,1.05,1.2,1
Cc1cc(NC(=O)C2c3ccccc3C(=O)N(CC(C)C)C2c2cccs2)no1 (stereo not given),0.0387,0.0193,0.0636,0.188,0.0879
CCCCc1c(C)nc2c(OC)cccc2c1O,1.07,0.942,1.03,0.954,1.1
COc1ccc(C2Sc3ccccc3N=C3C2=C(O)c2ccccc23)cc1 (stereo not given),0.64,0.882,0.967,1.08,0.956
Cc1ccc(C2CC(C(F)(F)F)n3nc(C(=O)N4CCN(C(c5ccccc5)c5ccccc5)CC4)cc3N2)cc1 (stereo not given),0.576,0.645,0.944,0.804,0.922
COc1cc(-c2nc(-c3ccc(Sc4ccccc4)cc3)c(-c3ccccc3)[nH]2)cc(OC)c1O,0.0507,0.0441,0.0529,0.0222,0.0779
Cc1cc(N(C)C)nc(Nc2ccc(NC(=O)Nc3ccccc3)cc2)n1,0.00262,0.0266,0.138,0.0285,0
O=C(Nc1cccc(C2=NCCN2)c1)Nc1cccc(C2=NCCN2)c1,0.565,0.718,0.773,0.908,0.818
CCn1c2c(c(=N)c3c1CCC3)CCCC2,0.441,0.795,0.957,0.962,0.701
COc1ccc(CCNC(=O)c2cc(S(=O)(=O)N3CC(C)CC(C)C3)ccc2Sc2ccc(F)cc2)cc1OC (stereo not given),0.104,0.445,0.844,0.769,0.987
COc1ccc2nc(C)cc(Nc3ccc(Cl)cc3)c2c1,0.243,0.525,0.994,1.05,0.692
Cc1ccc(C(=O)c2oc3ccc4c(C)cc(=O)oc4c3c2C)cc1,1.1,0.932,0.905,1.04,1.08
CCOc1ccc2nc(C)cc(Nc3ccc(Br)cc3)c2c1,0.152,0.407,0.828,0.851,0.818
COc1ccc(C2c3ccc4ccccc4c3Oc3ncn(CCCN(C)C)c(=N)c32)cc1 (stereo not given),0.0367,0.0483,0.0339,0.0316,0
COc1cc(OC)cc(N2C(=O)N(Cc3ccc(C(C)(C)C)cc3)c3ccccc3S2(=O)=O)c1,1.04,0.96,1,0.785,0.662
COc1cc(C(=O)Nc2ccc(-c3nc4ccccc4[nH]3)cc2)cc(OC)c1OC,0.0918,0.595,1.01,0.968,0.701
Cc1cc(Nc2ccc(Cl)cc2)n2nc(C(F)(F)F)nc2n1,0.957,0.975,1.03,0.97,1
COc1ccc(-c2cn3c(C(=O)Nc4ccccc4Cl)c(-c4ccccc4)c4c3n2CCCC4)cc1,0.673,0.531,0.719,0.794,0.779
Oc1ccccc1CN1CCN(C(c2ccccc2)c2ccccc2)CC1,0.0221,0.102,0.437,0.535,0.615
CCOc1ccc(-c2nonc2NC(=O)c2cccc(C)c2)cc1OCC,0.0619,0.0773,0.0679,0.222,0.626
CCOc1cc(Cl)c(C(C)NC(=O)c2cccc(OC)c2)cc1OCC (stereo not given),0.0343,0.121,0.143,0.298,0.231
CCn1c(SCC(=O)Nc2cc(C(F)(F)F)ccc2Cl)nc2ccccc2c1=O,0.787,0.953,1.17,1.14,1.03
O=C(Nc1ccc(-c2nc3ccccc3[nH]2)cc1)c1ccc(Cl)c(Cl)c1,0.129,0.564,0.894,0.978,0.727
Cc1ccc(-c2nc3ccccc3o2)cc1NCc1cc(Cc2ccccc2)ccc1O,0.0201,0.0666,0.389,0.513,0.792
CCC(C)NCC(O)(c1ccc(Cl)cc1)c1ccc(Cl)cc1 (stereo not given),0.0354,0.0657,0.378,0.584,0.615
Cc1cc(C)cc(Nc2cc(C)nc3nc(C(F)(F)F)nn23)c1,1.02,1.07,1.18,0.869,0.835
COc1ccc(C(=O)C(CCC(CNC(C)(C)C)C(=O)c2ccc(OC)cc2)CNC(C)(C)C)cc1 (stereo not given),0.811,0.698,0.548,0.418,0.117
